# Data published in PubChem BioAssay AID1210 (NMMLSC, 2008).
# Active and inactive are the calls of the source.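 The calls were made as follows: active = blocks over 70% of labeled estradiol binding at 10 µM, or over a set limit at 100 nM; inactive = the rest.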
# Target: Estrogen receptor beta (Homo sapiens) (UniProt Q92731)
# Assay: ERbeta ligand binders by competition, primary screen, cell-based, Cos7 ERbeta-GFP, flow cytometry (AID 1210);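 also: 0% = DMSO vehicle wells and 100% = complete loss of labeled estradiol signal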
# Settings: fluorescent estrogen binding, stronger effect = higher value
# [1] = ligand binding inhibition, at 0.1 µM
# Estrogen receptor beta (Homo sapiens), sequence (Q92731 whole entry, looked up): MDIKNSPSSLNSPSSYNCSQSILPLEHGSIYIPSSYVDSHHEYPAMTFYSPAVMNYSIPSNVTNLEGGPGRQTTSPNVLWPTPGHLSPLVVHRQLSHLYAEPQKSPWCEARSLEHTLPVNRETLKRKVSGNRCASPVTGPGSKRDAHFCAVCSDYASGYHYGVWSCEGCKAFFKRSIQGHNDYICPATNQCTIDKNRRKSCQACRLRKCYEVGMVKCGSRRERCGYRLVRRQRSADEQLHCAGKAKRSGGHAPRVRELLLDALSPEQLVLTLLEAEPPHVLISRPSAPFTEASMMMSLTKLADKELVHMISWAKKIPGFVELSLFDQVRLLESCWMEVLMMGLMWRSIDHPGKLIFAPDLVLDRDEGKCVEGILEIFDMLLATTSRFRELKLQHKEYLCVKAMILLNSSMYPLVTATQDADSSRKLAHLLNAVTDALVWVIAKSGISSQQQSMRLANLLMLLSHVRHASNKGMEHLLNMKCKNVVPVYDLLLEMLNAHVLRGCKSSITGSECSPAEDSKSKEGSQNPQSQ
Structure (SMILES),inhibition (at 10 µM),inhibition [1] [%]
Cc1oc2c(C)c(O)ccc2c(=O)c1-c1ccc2ccccc2n1,15% (inactive),54
O=C1C2CC=C(Cl)CC2C(=O)N1CCCCCCN1C(=O)C2CC=C(Cl)CC2C1=O (centres undefined),28% (inactive),36
Clc1ccc2nc(-c3ccccn3)c(Nc3ccc4c(c3)OCO4)n2c1,60% (inactive),2
CCCc1nc2sc3ccccc3c(=O)c2c(=O)n1Cc1ccco1,21% (inactive),5
CC(=O)c1ccc2c(c1)C1C=CCC1C(C(=O)O)N2 (centres undefined),19% (inactive),6
Nc1ccc2nc3n(c(=O)c2c1)CCC3,49% (inactive),9
COc1ccccc1N1CCN(C(=O)c2ccc3nc(-c4ccco4)c(-c4ccco4)nc3c2)CC1,60% (inactive),11
O=C(Cc1cccs1)Nc1ccc(-c2nnn(CC(=O)N3CCOCC3)n2)cc1,30% (inactive),2
COc1cc2cc(C(c3nnnn3C3CCCC3)N3CCc4ccccc43)c(=O)[nH]c2cc1OC (centres undefined),37% (inactive),25
Oc1ccc(-c2cn3c(n2)SCC3)cc1,64% (inactive),10
CN(C(=S)Nc1cccnc1)c1ccc(O)cc1,14% (inactive),54
Cn1nc([N+](=O)[O-])c2c(-c3nc4ccccc4s3)c(N)n(C3CCCCC3)c2c1=O,18% (inactive),34
Cc1nn(-c2ccc(Cl)cc2)c2sc(C(=O)N3CCN(c4ccccn4)CC3)cc12,50% (inactive),40
CCCCN(CCCC)S(=O)(=O)c1ccc(NC(=O)Cc2cccs2)cc1,50% (inactive),19
Cc1ccc(NC(=O)CSc2nnnn2-c2ccc3c(c2)OCO3)cc1C,32% (inactive),34
COc1cccc(-c2[nH]nc3c2C(c2ccoc2)C(C#N)=C(N)O3)c1 (centres undefined),54% (inactive),29
COc1ccc(C2CC(c3cccs3)=NN2c2ccc(C=O)cc2)cc1 (centres undefined),42% (inactive),29
CC1Cc2ccccc2N1C(=O)CSc1nnc(-c2ccc(S(=O)(=O)N3CCCC3)cc2)o1 (centres undefined),54% (inactive),19
Cc1ccc(-c2n[nH]c(=S)n2/N=C/C=C\c2ccccc2[N+](=O)[O-])cc1,74% (active),4
CCOC(=O)c1c(NC(=O)CSc2nnc(-c3ccccc3)o2)sc(C(C)=O)c1C,40% (inactive),32
CC(=O)N1c2ccc(Cl)cc2C2C=CCC2C1c1cccc2ccccc12 (centres undefined),51% (inactive),6

Structure (SMILES),inhibition (at 10 µM),inhibition [1] [%]
O=c1c(OC2OC(CO)C(O)C(O)C2O)c(-c2ccc(O)c(O)c2)oc2cc(O)cc(O)c12 (centres undefined),36% (inactive),46
CCCc1cc(-n2ccnc2)n2c(nc3ccccc32)c1C#N,32% (active),75
Cc1ccnc(NS(=O)(=O)c2ccc(NC(=O)Cc3cccs3)cc2)n1,38% (inactive),47
O=C(CCCn1c(=S)[nH]c2ccccc2c1=O)N1CCN(c2cccc(Cl)c2)CC1,73% (active),28
Clc1ccc(Sc2cc(N3CCOCC3)nc(-c3ccccc3)n2)cc1,36% (inactive),18
Cc1ccc(NC(=O)CN2C(=O)S/C(=C/c3ccc(-c4cc(C(=O)O)ccc4C)o3)C2=O)cc1C,36% (inactive),21
O=C(Nc1cnn(C23CC4CC(CC(C4)C2)C3)c1)c1cnn2c(C(F)(F)F)cc(-c3ccco3)nc12,26% (inactive),20
CCc1ccc2c(c1)[C@H]1OCC[C@H]1[C@@H](c1cccs1)N2,0% (inactive),65
COc1ccc(C2CC(c3ccccc3)=NN2c2ccc(N)cc2)cc1 (centres undefined),69% (inactive),23
CCOc1ccc2nc(NC(=O)CCC(=O)c3cccs3)sc2c1,29% (inactive),33
O=[N+]([O-])c1cc(/C=N/N2CCN(C3c4ccccc4-c4ccccc43)CC2)ccc1Cl,21% (inactive),2
C[C@]12CC[C@@H]3c4ccc(O)cc4[C@@H](O)C[C@H]3[C@@H]1CC[C@@H]2O,74% (active),56
COc1cc(/C=N/N2CCN(C3c4ccccc4-c4ccccc43)CC2)ccc1O,39% (inactive),10
Oc1c(C=Nc2cccc3cccnc23)sc2ccccc12,31% (inactive),30
Cc1cc(C2(c3ccc(O)c(C)c3)OC(=O)c3ccccc32)ccc1O,73% (active),29
CC(C)(C)OC(=O)N1CCN(c2ccc(NC(=O)Cn3nnc(-c4ccccc4)n3)cc2)CC1,64% (inactive),6
Cc1nc(-c2ccc(O)c(O)c2)cs1,31% (inactive),4
Cc1[nH]c2ccc(-c3nnc(SCC(=O)c4ccccc4F)o3)cc2c1C,18% (inactive),28
CCSc1nnc(NC(=O)C2Cc3ccccc3CN2C(=O)c2ccco2)s1 (centres undefined),45% (inactive),34
CCCSC1=N/C(=C\C=C\c2ccco2)C(=O)S1,47% (inactive),31
COc1ccc(C2=NN(C(=O)c3cccnc3)C(c3ccccc3)C2)cc1 (centres undefined),41% (inactive),12
